Reference: PubChem BioAssay (NCATS)
Where “and” joins values, the source holds several entries; their conditions need not be identical. Identical values can stand only once. Inconclusive results are not listed. A call without a number means that no potency is given here. Calls of active or inactive are those of the source. Unless noted, calls follow the shape of the dose curve; as a rule, active = well fitted curve in either direction with a large enough effect (not every such curve was filed as active); inconclusive = small, poorly fitted or top-dose-only effect, or another doubt; inactive = flat fitted curve, though single readings scatter.

What was measured:
[1] = AP1 Signaling Pathway (AID 357); settings: ME-180 AP-1-bla reporter, EGF-induced, beta-lactamase ratio, 5 h;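 also: ME-180 reporter cells stimulated with EGF at its EC50 level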
Outline: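 Beta-lactamase reporter under AP-1 response element, ME-180 background. Stimulus: EC50 EGF. Compound exposure 5 h, 37 °C. Detection: CCF4, 2.5 h RT, 460/530 nm. Values: AC50 from titration.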

[2] = target: Cytochrome P450 1A2 (Homo sapiens) (UniProt P05177); assay: p450-cyp1a2 (AID 410; calls by dose curve)
Outline: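 20nM CYP1A2, 100uM Luciferin-ME (=Km), 100mM KPO4; cpd 10 min RT; +NADPH regen, 60 min RT; stop/detect 20 min; luminescence. Normalized to furafylline 57 uM = full inhibition.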

[3] = NFAT Signaling Pathway (AID 444); settings: Jurkat NFAT-bla M1, carbachol, beta-lactamase ratio, 5 h;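 also: carbachol stimulus at about its EC50 of 1 µM final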
Outline: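 Read-out: CCF4 FRET ratio (460 nm/530 nm) after 1 h RT dye loading, used for %activity and AC50 from titration series. Cells: Jurkat NFAT-β-lactamase/M1 line, treated with compound plus 1 uM carbachol for 5 h, 37 °C.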

[4] = Stat Signaling Pathway (AID 446); settings: ME-180 (cervical carcinoma) SIE beta-lactamase reporter, IL-6 stimulated, 5 h;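 also: ME-180 cervical cancer cells given 40 pM IL-6 alongside compound; SIE-controlled beta-lactamase reporter measured as 460/530 nm FRET emission ratio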
Outline: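 FRET read-out (405 nm excitation, 460/530 nm emission) of a beta-lactamase reporter under a STAT-inducible element in ME-180 cervical carcinoma cells. Cells with compound receive 40 pM IL-6 for 5 h. Values are normalised to AC90 stimulation and AC90 JAK-inhibitor controls.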

[5] = target: Glucocorticoid receptor (Homo sapiens) (UniProt P04150); assay: GR-GFP Redistribution (AID 450;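 active = compounds whose dose series gives a full or clear partial fitted curve of increased nuclear translocation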; also: potency is read from the fitted curve at half-maximal effect); settings: U2OS GR-GFP nuclear translocation, laser cytometry, 2 h
[6] = target: Glucocorticoid receptor (Homo sapiens) (UniProt P04150); assay: GR-EFC Redistribution (AID 451; calls by dose curve; also: potency is read from the fitted curve at half-maximal effect); settings: CHO-K1 GR-EFC translocation, beta-gal luminescence, 2 h
Outline: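 Translocation of GR-ED fusion to nuclear EA restores b-gal, read by luminescence after 1 h room-temperature detection. Engineered CHO-K1 biosensor cells, 1,000/well, exposed 2 h at 37 C to titrations up to 46 uM final.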

[7] = target: Mitogen-activated protein kinase 10 (Mus musculus) (UniProt Q61831); assay: JNK3 AlphaScreen Assay (AID 530);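 also: kinase came from lysate of stimulated human HepG2 cells; signal reports phosphorylation of biotinylated GST-cJun 1-79 at Ser73 with 10 µM ATP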
Outline: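 Kinase buffer: 20 mM Tris-HCl pH 7.6, 10 mM MgCl2, 1 mM DTT, 0.1 mM Na3VO4, 0.01% Tween-20; ATP 10 uM. Substrate biotin-GST-cJun(1-79), enzyme from activated HepG2 lysates. Detection by Ser73 phospho-antibody AlphaScreen.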

[8] = target: 3',5'-cyclic-AMP phosphodiesterase 4B (Homo sapiens) (UniProt Q07343); assay: qHTS Assay for Inhibitors of PDE-IV (AID 607; active = well fitted activation curve with a large enough effect in the main read-out, with a control signal flat, not every such curve was filed as active)
Outline: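 Cell-based read-out of cAMP via a modified cyclic nucleotide-gated channel and membrane potential dye (535/590 nm) in HEK293 cells expressing PDE4 endogenously. Compounds tested up to 22.9 uM final; 100 uM RO 20-1724 reference.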

[9] = target: Guanine nucleotide-binding protein G(i) subunit alpha-1 (Homo sapiens) (UniProt P63096); assay: qHTS Assay for Inhibitors of RGS12 GoLoco Motif Activity (Green Fluorophore) (AID 879; active = well fitted curve in the direction sought with a large enough effect; an effect the other way counts as inactive or inconclusive;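 also: negative values mean loss of peptide binding seen as reduced polarization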)
Outline: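 A drop in FITC polarization marked displacement of the FITC-tagged RGS12 GoLoco peptide (10 nM) from Gαi1 (50 nM). Compounds were incubated 10 min at room temperature in Tris pH 7.5 buffer containing 150 mM NaCl, 0.1 mM GDP and 0.05% NP40; unlabeled peptide titration served as control.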

[10] = target: Pyruvate kinase (Leishmania mexicana) (UniProt Q27686); assay: qHTS Validation Assay for Inhibitors of Leishmania Mexicana Pyruvate Kinase (AID 945; active = well fitted curve in the direction sought with a large enough effect; an effect the other way counts as inactive or inconclusive)
Outline: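 Read-out: luminescence from PKLight stop/detection reagent, data normalized to DMSO. Reaction: 0.2 nM E451W LmPYK, 0.5 mM PEP, 0.1 mM ADP, pH 7.2, 1 h room temperature.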

[11] = target: Pyruvate kinase PKM (Homo sapiens) (UniProt P14618); assay: qHTS Assay for Activators of Human Muscle Pyruvate Kinase (AID 954; active = well fitted curve in the direction sought with a large enough effect, not every such curve was filed as active)
Outline: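 ATP production by PKM2 detected via luciferase luminescence after 1 h room-temperature reaction (0.1 nM enzyme, PEP at Km 0.5 mM, ADP 0.1 mM, pH 7.2 imidazole buffer). Inhibition scaled to no-enzyme control; activation referenced to 0.3 nM enzyme wells.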

[12] = qHTS Assay for Lipid Storage Modulators (AID 1519; calls by dose curve); settings: Drosophila S3 cells, BODIPY lipid droplet/cell ratio, laser cytometry, cells loaded with oleic acid; for activity change, negative = inhibition: at 25.7 µM (top of the series)
Outline: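 Cells seeded at 5,000 per well were treated with compounds over a concentration series and loaded with oleic acid (400 uM, as added). Lipid droplet fluorescence (488 nm excitation, 500-530 nm channel) was read by laser-scanning cytometry and normalized to 20 uM Triacsin C.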

[13] = target: Ubiquitin carboxyl-terminal hydrolase 1 (Homo sapiens) (UniProt O94782); assay: Inhibitors of USP1/UAF1: Pilot qHTS (AID 504865; active = well fitted curve in the direction sought with a large enough effect; an effect the other way counts as inactive or inconclusive;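 also: rhodamine fluorescence freed from ubiquitin-rhodamine substrate followed over time; top concentration of the series differs between compounds; nearly all actives have a fitted effect of over 35% in size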)
Outline: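 USP1/UAF1 complex at 1 nM preincubated 15 min at room temperature with compound, then Ub-Rho substrate added at 150 nM final. Fluorescence (480/540 nm) read kinetically in 50 mM HEPES pH 7.8, 0.5 mM EDTA, 1 mM TCEP, 0.1 mg/ml BSA, 0.01% Tween-20.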

[14] = target: ATP-dependent 6-phosphofructokinase (Trypanosoma brucei brucei) (UniProt O15648); assay: qHTS Assay to Find Inhibitors of T. brucei phosphofructokinase: hit validation (AID 492961; active = well fitted curve in the direction sought with a large enough effect; an effect the other way counts as inactive or inconclusive;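 also: luminescence reports ADP formed as PFK phosphorylates fructose-6-phosphate with ATP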)
Outline: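 Measures ADP output of PFK (1.25 nM) at 0.1 mM ATP, 0.5 mM F6P, pH 8.0 TEA buffer with 5 mM MgCl2. No-enzyme wells define full inhibition; uninhibited enzyme wells define zero.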

[15] = target: Luciferin 4-monooxygenase (Photinus pyralis) (UniProt P08659); assay: Biochemical firefly luciferase enzyme assay for NPC (AID 624030; active = well fitted curve in the direction sought with a large enough effect; an effect the other way counts as inactive or inconclusive;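 also: purified P. pyralis luciferase at 10 nM with luciferin and ATP substrate; nearly all actives have a fitted effect of over 70% in size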)
Outline: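 Direct inhibition of firefly luciferase enzyme (10 nM final, 50 mM Tris Acetate) assessed by luminescence within 5 minutes. Percent activity scaled between DMSO and PTC124 positive control, with concentration-effect curves classified by fit quality and response.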

[16] = qHTS profiling for inhibitors of Plasmodium falciparum proliferation (AID 504749; active = well fitted curve in the direction sought with a large enough effect; an effect the other way counts as inactive or inconclusive; also: nearly all actives have a fitted effect of over 60% in size); settings: P. falciparum in erythrocytes, SYBR Green DNA, 72 h
Outline: (§1)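 In a 72 h erythrocytic culture (37 C, humidified, 5% CO2) at 2.5% hematocrit and 0.3% starting parasitemia, compounds were tested; SYBR Green I in detergent lysis buffer stained parasite DNA overnight.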

[17] = system: CP238; assay: as above; settings: P. falciparum in erythrocytes, SYBR Green DNA, 72 h; series mostly up to 12.8 µM
Outline: as §1

[18] = system: CP265; assay: as above; settings: P. falciparum in erythrocytes, SYBR Green DNA, 72 h; series mostly up to 12.8 µM
Outline: as §1

[19] = system: FAB9; assay: as above; settings: P. falciparum in erythrocytes, SYBR Green DNA, 72 h; series mostly up to 12.8 µM
Outline: as §1

[20] = system: AS120; assay: as above; settings: P. falciparum in erythrocytes, SYBR Green DNA, 72 h; series mostly up to 28.7 µM
Outline: as §1

[21] = at 7.69 µM (top of the series) unless noted
[22] = measured here: cell count channel max response
[23] = measured here: lipid channel max response

Chain of 3',5'-cyclic-AMP phosphodiesterase 4B (Homo sapiens) (Q07343 whole entry, looked up): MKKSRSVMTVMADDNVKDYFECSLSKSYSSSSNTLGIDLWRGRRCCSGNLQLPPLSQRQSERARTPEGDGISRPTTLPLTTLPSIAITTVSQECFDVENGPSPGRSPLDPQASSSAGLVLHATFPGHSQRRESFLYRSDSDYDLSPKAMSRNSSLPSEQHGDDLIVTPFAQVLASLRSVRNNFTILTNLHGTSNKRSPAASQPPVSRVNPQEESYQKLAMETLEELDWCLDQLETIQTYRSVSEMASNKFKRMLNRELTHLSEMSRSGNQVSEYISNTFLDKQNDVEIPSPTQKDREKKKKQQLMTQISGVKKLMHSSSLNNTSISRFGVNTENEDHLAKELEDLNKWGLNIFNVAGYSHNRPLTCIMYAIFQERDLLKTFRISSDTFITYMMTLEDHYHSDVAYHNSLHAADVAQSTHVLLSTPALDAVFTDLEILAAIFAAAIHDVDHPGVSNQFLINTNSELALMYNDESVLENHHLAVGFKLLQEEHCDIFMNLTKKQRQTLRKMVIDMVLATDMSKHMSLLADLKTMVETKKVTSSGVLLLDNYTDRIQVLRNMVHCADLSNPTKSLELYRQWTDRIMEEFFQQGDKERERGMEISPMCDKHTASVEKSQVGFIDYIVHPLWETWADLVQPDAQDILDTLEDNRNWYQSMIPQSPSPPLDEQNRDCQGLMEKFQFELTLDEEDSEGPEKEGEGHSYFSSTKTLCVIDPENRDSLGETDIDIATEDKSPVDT
Chain of Pyruvate kinase PKM (Homo sapiens) (P14618 whole entry, looked up): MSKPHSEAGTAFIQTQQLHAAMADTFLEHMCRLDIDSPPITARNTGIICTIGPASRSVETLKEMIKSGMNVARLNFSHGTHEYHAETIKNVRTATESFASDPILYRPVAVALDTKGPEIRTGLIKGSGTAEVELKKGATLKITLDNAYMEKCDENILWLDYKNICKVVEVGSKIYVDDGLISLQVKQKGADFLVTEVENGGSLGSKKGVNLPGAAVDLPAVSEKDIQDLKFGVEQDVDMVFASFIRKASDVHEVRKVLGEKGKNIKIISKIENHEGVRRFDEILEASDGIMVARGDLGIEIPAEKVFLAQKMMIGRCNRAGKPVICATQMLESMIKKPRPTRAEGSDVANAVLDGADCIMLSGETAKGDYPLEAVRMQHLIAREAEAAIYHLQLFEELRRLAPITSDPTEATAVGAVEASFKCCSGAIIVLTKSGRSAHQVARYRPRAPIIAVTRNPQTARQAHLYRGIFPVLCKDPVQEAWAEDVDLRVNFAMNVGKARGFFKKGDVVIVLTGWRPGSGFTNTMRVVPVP
Chain of Guanine nucleotide-binding protein G(i) subunit alpha-1 (Homo sapiens) (P63096 whole entry, looked up): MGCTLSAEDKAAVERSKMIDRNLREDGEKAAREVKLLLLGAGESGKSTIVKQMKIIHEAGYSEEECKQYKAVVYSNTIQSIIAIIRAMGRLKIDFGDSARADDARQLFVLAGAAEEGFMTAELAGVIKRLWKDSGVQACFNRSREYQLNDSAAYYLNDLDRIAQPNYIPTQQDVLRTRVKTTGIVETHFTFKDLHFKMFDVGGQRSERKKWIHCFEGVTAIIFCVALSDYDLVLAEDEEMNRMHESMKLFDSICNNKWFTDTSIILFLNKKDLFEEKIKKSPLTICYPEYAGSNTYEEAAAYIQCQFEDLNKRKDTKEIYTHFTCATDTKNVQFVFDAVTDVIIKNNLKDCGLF
Chain of Ubiquitin carboxyl-terminal hydrolase 1 (Homo sapiens) (O94782 whole entry, looked up): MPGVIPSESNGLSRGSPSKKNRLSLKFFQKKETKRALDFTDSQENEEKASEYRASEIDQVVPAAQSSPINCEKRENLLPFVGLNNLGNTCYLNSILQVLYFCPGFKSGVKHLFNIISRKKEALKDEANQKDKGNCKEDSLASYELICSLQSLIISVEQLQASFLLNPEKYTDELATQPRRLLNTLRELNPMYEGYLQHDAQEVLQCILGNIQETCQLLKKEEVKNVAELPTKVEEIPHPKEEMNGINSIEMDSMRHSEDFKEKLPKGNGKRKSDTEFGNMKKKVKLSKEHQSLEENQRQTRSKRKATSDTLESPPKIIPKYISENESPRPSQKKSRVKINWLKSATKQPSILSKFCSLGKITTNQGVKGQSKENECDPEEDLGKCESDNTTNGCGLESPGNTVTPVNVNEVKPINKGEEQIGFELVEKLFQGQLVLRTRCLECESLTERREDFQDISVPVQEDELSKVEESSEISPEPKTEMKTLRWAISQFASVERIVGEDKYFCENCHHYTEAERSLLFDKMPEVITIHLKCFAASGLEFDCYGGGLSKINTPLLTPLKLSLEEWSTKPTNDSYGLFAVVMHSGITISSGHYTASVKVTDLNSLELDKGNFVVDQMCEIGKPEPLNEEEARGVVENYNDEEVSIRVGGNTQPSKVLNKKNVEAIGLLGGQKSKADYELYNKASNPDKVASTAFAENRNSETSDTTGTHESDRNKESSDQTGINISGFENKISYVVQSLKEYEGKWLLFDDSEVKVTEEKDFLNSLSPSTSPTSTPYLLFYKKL
Chain of Pyruvate kinase (Leishmania mexicana) (Q27686 2-499 E452W): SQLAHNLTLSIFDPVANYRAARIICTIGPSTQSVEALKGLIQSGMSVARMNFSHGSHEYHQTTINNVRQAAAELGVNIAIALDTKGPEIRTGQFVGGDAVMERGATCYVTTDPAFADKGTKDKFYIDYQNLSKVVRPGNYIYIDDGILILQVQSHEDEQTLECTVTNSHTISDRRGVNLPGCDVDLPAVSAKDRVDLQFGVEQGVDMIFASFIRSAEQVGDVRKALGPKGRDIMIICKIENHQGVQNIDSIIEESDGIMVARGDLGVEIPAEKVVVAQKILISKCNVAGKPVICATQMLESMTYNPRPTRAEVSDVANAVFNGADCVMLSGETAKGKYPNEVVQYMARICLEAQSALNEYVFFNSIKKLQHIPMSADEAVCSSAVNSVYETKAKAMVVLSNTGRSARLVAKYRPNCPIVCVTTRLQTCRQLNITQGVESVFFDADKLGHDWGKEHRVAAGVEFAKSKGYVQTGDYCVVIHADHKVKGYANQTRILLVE
Chain of Cytochrome P450 1A2 (Homo sapiens) (P05177 whole entry, looked up): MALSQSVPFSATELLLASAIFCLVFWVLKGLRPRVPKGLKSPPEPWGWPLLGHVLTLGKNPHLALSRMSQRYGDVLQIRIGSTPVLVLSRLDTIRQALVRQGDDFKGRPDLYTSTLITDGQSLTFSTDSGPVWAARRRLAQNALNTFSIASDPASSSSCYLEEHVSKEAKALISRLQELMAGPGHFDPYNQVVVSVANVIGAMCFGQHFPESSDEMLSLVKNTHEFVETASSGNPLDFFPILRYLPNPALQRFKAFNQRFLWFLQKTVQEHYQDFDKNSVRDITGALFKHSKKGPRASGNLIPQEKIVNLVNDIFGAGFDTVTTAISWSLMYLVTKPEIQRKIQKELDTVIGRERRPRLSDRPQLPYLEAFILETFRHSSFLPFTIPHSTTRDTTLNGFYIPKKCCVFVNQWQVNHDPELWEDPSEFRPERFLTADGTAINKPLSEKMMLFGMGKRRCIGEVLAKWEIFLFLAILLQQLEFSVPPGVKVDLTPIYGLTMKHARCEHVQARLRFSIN
Chain of Glucocorticoid receptor (Homo sapiens) (P04150 whole entry, looked up, the tested form may be a part): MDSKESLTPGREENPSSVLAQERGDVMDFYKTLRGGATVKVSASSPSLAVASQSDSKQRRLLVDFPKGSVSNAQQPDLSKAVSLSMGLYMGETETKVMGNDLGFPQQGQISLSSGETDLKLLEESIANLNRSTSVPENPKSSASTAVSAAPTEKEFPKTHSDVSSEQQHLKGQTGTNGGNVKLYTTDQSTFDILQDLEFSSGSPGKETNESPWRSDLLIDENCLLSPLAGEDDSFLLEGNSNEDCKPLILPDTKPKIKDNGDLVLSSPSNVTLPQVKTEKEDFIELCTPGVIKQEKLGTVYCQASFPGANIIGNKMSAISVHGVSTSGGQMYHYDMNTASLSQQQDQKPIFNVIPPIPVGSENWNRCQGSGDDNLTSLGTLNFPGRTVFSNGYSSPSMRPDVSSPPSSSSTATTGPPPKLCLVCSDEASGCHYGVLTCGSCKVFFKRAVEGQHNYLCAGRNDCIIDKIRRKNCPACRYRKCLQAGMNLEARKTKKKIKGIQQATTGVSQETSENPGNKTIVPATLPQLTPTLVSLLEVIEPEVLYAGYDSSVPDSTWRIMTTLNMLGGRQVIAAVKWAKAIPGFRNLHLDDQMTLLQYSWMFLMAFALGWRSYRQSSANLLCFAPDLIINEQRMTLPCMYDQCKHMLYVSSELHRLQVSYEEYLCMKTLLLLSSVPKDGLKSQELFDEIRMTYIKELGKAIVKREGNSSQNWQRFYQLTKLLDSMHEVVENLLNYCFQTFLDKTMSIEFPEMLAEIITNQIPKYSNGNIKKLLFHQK
Chain of ATP-dependent 6-phosphofructokinase (Trypanosoma brucei brucei) (O15648 whole entry, looked up): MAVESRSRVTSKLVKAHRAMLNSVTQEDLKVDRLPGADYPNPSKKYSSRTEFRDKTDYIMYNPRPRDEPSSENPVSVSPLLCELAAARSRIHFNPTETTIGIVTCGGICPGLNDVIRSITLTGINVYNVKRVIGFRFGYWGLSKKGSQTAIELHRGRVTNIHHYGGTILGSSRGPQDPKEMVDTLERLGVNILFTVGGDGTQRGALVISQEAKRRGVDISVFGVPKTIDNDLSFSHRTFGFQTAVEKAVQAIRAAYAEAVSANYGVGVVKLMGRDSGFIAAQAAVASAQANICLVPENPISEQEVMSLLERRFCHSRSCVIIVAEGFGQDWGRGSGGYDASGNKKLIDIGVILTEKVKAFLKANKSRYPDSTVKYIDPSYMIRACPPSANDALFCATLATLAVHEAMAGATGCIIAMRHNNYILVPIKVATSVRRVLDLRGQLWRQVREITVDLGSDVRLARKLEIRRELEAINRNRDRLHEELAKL

## CC(C)(Oc1ccc([C@@H]2CC2(Cl)Cl)cc1)C(=O)O
[1]; at 17.2 µM (top of the series)
  activity change, negative = inhibition: -1.19% (inactive)
[1]; at 38 µM (top of the series)
  activity change, negative = inhibition: -10.2% (inactive)
[2]
  Potency: inactive
[3]; at 17.2 µM (top of the series)
  activity change, negative = inhibition: -16.8% (inactive)
[3]; at 38 µM (top of the series)
  activity change, negative = inhibition: -7.66% (inactive)
[4]; [21]
  activity, negative = inhibition: -2.06% [at 17.2 µM] (inactive)
[5]
  Potency: > 46 µM (inactive) and > 20.6 µM (inactive)
[6]
  Potency: > 46 µM (inactive) and > 20.6 µM (inactive)
[7]
  Potency: inactive
[8]
  Potency: inactive
[9]
  Potency: inactive
[10]
  outcome: inactive
[11]
  outcome: inactive
[12]
  activity change, negative = inhibition: -0.371% (inactive)
[12]; [22]
  max response: -16.1%
[12]; [23]
  max response: -15.2%
[13]
  Potency: inactive

## C[C@@H](CN(C)C)CN1c2ccccc2CCc2ccccc21
[1]; at 17.2 µM (top of the series)
  activity change, negative = inhibition: 77.9% [activator] (active)
[1]; at 38 µM (top of the series)
  activity change, negative = inhibition: 90.9% [activator] (active)
[2]
  Potency: inactive
[4]; at 17.2 µM (top of the series)
  activity, negative = inhibition: 1.59% (inactive)
[4]; at 38 µM (top of the series)
  activity, negative = inhibition: -7% (inactive)
[7]
  Potency: inactive
[8]
  Potency: inactive
[9]
  Potency: inactive
[10]
  outcome: inactive
[11]
  outcome: inactive
[12]
  activity change, negative = inhibition: -5.99% (inactive)
[12]; [22]
  max response: -11.8%
[12]; [23]
  max response: -16.4%
[14]
  outcome: inactive
[13]
  Potency: inactive
[15]
  outcome: inactive
[16]; at 12.8 µM (top of the series), parasite line A
  activity, negative = inhibition: -6.2% (inactive)
[17]
  Potency: inactive
[18]
  Potency: inactive
[19]
  Potency: inactive

## C[C@H](NCCc1ccc(O)cc1)[C@@H](O)c1ccc(O)cc1
[1]; at 17.2 µM (top of the series)
  activity change, negative = inhibition: -5.73% (inactive)
[1]; at 38 µM (top of the series)
  activity change, negative = inhibition: 12.1% (inactive)
[2]
  Potency: inactive
[3]; [21]
  activity change, negative = inhibition: -28.4% [at 17.2 µM] (inactive)
[4]; [21]
  activity, negative = inhibition: 13.1% [at 17.2 µM] (inactive)
[5]
  Potency: > 46 µM (inactive) and > 20.6 µM (inactive)
[6]
  Potency: > 46 µM (inactive) and > 20.6 µM (inactive)
[7]
  Potency: inactive
[8]
  Potency: inactive
[9]
  Potency: inactive
[10]
  outcome: inactive
[11]
  outcome: inactive
[12]
  activity change, negative = inhibition: -0.451% (inactive)
[12]; [22]
  max response: -0.183%
[12]; [23]
  max response: -0.394%
[14]
  outcome: inactive
[13]
  Potency: inactive
[15]
  outcome: inactive
[16]; at 28.7 µM (top of the series), parasite line A
  activity, negative = inhibition: 3.98% (inactive)
[16]; at 28.7 µM (top of the series), parasite line B
  activity, negative = inhibition: 6.27% (inactive)
[20]
  Potency: inactive
[17]
  Potency: inactive
[18]
  Potency: inactive
[19]
  Potency: inactive

## O[C@@](CCN1CCCCC1)(c1ccccc1)C1CCCCC1
[1]; at 17.2 µM (top of the series)
  activity change, negative = inhibition: 7.19% (inactive)
[1]; at 38 µM (top of the series)
  activity change, negative = inhibition: 17.8% (inactive)
[2]
  Potency: inactive
[3]; at 17.2 µM (top of the series)
  activity change, negative = inhibition: -51.7% (active)
[3]; at 38 µM (top of the series)
  activity change, negative = inhibition: -75.1% (active)
[4]; at 17.2 µM (top of the series)
  activity, negative = inhibition: -9.32% (inactive)
[4]; at 38 µM (top of the series)
  activity, negative = inhibition: 15.1% (inactive)
[7]
  Potency: inactive
[8]
  Potency: inactive
[9]
  Potency: inactive
[10]
  outcome: inactive
[11]
  outcome: inactive
[12]
  activity change, negative = inhibition: -1.35% (inactive)
[12]; [22]
  max response: -17.3%
[12]; [23]
  max response: -19.7%
